Experimental data published in PubChem BioAssay (EPA / NIEHS).
Records with an inconclusive call do not appear. Calls of active or inactive are those of the source. Rule for the calls, unless noted: active = hit-call score of the fitted dose curve at least 0.9, where 1 is the maximum; inconclusive = response in the unintended direction; inactive = score below 0.9.

Key:
[1] = biological target: human Peroxisome Proliferator-activated Receptor alpha (PPARa), PPARA (gene 5465) (UniProt Q07869); experiment: ATG_PPARa_TRANS: Attagene TRANS-FACTORIAL HepG2 Assay for human Peroxisome Proliferator-activated Receptor alpha (PPARa) (AID 2283001);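 for AC50: potency for gain of reporter signal over DMSO so agonist or activator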
Sequence of human Peroxisome Proliferator-activated Receptor alpha (PPARa), PPARA (gene 5465) (Q07869 whole entry, looked up): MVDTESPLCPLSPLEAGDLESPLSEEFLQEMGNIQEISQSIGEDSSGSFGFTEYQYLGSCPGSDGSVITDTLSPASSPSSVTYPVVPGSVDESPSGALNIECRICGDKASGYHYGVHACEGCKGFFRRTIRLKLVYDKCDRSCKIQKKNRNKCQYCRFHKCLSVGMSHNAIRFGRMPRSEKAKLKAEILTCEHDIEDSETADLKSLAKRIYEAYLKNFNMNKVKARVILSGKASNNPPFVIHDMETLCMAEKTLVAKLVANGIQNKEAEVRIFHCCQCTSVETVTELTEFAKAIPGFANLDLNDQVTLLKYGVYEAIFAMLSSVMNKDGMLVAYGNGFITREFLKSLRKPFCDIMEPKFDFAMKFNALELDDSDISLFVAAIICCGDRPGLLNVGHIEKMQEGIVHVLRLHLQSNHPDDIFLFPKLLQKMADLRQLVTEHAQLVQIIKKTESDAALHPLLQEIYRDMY
Method in brief: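 Cells (HepG2) are transfected with multiple reporter transcription units, exposed to chemical for 24 h, then total RNA is reverse-transcribed and amplified. Labelled products are quantified by capillary electrophoresis; induction is referenced to DMSO.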

[2] = biological target: human Peroxisome Proliferator-activated Receptor delta (PPARd), PPARD (gene 5467) (UniProt Q03181); experiment: ATG_PPARd_TRANS: Attagene TRANS-FACTORIAL HepG2 Assay for human Peroxisome Proliferator-activated Receptor delta (PPARd) (AID 2283002)
Sequence of human Peroxisome Proliferator-activated Receptor delta (PPARd), PPARD (gene 5467) (Q03181 whole entry, looked up, the tested form may be a part): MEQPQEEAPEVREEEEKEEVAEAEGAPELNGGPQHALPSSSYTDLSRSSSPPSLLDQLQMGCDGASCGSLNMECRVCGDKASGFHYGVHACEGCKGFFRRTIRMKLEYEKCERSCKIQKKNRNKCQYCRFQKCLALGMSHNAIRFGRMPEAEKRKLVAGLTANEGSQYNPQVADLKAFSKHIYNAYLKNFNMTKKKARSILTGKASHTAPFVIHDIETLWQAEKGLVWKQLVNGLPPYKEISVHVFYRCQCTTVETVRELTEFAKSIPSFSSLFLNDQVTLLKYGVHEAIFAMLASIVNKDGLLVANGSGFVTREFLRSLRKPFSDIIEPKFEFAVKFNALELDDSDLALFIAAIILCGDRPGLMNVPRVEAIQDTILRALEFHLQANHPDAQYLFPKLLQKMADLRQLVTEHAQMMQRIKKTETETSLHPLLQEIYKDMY
Method in brief: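 HepG2 cells transiently transfected with multiplexed GAL4-UAS reporter units and exogenous chimeric NR-Gal4 proteins; 24 h compound exposure. Reporter mRNA measured by RT-PCR, 6-FAM labelling, HpaI digestion and capillary electrophoresis; gain of signal versus DMSO.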

[3] = biological target: human Retinoic Acid Receptor beta (RARb), RARB (gene 5915) (UniProt P10826); experiment: ATG_RARb_TRANS: Attagene TRANS-FACTORIAL HepG2 Assay for human Retinoic Acid Receptor beta (AID 2283004)
Method in brief: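 HepG2, transient MRTU transfection, NR–Gal4 chimera, 24 h treatment; RT-PCR plus CE fluorescence detection of reporter mRNA; gain of signal vs DMSO.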

[4] = biological target: Peroxisome proliferator-activated receptor gamma (Homo sapiens) (UniProt P37231); experiment: ATG_PPARg_TRANS: Attagene TRANS-FACTORIAL HepG2 Assay for human Peroxisome Proliferator-activated Receptor-gamma (PPARg) (AID 2283007)
Sequence of Peroxisome proliferator-activated receptor gamma (Homo sapiens) (P37231 whole entry, looked up, the tested form may be a part): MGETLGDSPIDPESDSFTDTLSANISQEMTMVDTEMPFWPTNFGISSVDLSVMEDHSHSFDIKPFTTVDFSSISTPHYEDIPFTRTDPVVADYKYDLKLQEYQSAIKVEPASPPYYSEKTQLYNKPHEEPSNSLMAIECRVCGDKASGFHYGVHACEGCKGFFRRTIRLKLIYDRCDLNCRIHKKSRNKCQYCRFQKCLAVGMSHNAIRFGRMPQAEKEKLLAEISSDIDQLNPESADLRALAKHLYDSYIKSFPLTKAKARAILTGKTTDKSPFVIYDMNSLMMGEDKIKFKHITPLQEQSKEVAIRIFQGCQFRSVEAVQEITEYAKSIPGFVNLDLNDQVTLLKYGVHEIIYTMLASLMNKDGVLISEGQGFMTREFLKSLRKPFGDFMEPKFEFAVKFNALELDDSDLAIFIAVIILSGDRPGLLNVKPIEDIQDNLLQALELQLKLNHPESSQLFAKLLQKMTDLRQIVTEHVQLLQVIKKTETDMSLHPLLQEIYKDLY
Method in brief: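 Transient transfection of HepG2 with GAL4-UAS-driven reporter units; chemical dosing 24 h; total RNA → oligo(dT) RT → PCR with reporter primers → 6-FAM primer extension → HpaI digest 2 h 37 C → capillary electrophoresis. Positive direction vs DMSO.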

[5] = biological target: Nuclear receptor subfamily 1 group I member 2 (Homo sapiens) (UniProt O75469); experiment: ATG_PXR_TRANS: Attagene TRANS-FACTORIAL HepG2 Assay for human Pregnane X Receptor (PXR) (AID 2283008)
Sequence of Nuclear receptor subfamily 1 group I member 2 (Homo sapiens) (O75469 whole entry, looked up, the tested form may be a part): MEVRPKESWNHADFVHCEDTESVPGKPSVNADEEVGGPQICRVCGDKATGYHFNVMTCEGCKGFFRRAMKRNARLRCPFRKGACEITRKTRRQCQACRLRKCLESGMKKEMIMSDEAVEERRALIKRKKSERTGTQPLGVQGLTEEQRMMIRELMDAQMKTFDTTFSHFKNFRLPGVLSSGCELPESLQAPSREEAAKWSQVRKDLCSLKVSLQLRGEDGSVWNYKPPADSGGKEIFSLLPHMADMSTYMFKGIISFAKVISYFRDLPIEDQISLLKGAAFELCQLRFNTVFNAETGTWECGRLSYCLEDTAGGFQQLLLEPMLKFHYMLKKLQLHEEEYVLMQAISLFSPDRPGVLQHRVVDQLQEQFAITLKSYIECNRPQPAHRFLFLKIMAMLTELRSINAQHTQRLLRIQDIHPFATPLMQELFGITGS
Method in brief: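 Transient HepG2 transfectants carrying multiplexed reporter transcription units; PXR activity read through a Gal4 chimera. 24 h exposure. RT-PCR/CE fluorescence; upward curve fit referenced to DMSO.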

[6] = biological target: human Retinoic Acid Receptor gamma (RARg), RARG (gene 5916) (UniProt P13631); experiment: ATG_RARg_TRANS: Attagene TRANS-FACTORIAL HepG2 Assay for human Retinoic Acid Receptor gamma (RARg) (AID 2283009)
Sequence of human Retinoic Acid Receptor gamma (RARg), RARG (gene 5916) (P13631 whole entry, looked up, the tested form may be a part): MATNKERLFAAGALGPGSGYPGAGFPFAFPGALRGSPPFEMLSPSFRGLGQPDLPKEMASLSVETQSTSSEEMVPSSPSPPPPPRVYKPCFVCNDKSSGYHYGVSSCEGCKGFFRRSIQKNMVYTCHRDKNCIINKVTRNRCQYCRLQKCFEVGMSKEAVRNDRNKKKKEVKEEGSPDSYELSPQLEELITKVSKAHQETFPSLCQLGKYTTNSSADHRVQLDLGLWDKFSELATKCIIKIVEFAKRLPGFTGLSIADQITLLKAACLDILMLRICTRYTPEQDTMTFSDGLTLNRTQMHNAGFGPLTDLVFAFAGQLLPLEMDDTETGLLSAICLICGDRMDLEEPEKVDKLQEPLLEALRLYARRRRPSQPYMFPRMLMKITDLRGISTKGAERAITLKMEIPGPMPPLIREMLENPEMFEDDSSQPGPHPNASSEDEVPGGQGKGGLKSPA
Method in brief: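 TRANS format measured activity of exogenous NR-GAL4 fusion (RARg) in transfected HepG2 liver cells after 24 h dosing. Induced reporter RNA was detected by RT-PCR/capillary electrophoresis fluorescence, analysed in the positive direction against DMSO.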

[7] = biological target: human RAR-related Orphan Receptor beta (RORb), RORB (gene 6096) (UniProt Q92753); experiment: ATG_RORb_TRANS: Attagene TRANS-FACTORIAL HepG2 Assay for human RAR-related Orphan Receptor beta (RORb) (AID 2283010)
Method in brief: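 Transfect HepG2 with multiple GAL4-UAS reporter transcription units; dose chemicals for 24 h; isolate RNA, reverse-transcribe and PCR-amplify reporter sequences; label, digest and resolve fragments by capillary electrophoresis; fit increases relative to DMSO.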

[8] = biological target: human RAR-related Orphan Receptor gamma (RORg), RORC (gene 6097) (UniProt P51449); experiment: ATG_RORg_TRANS: Attagene TRANS-FACTORIAL HepG2 Assay for human RAR-related Orphan Receptor gamma (RORg) (AID 2283011)
Sequence of human RAR-related Orphan Receptor gamma (RORg), RORC (gene 6097) (P51449 whole entry, looked up, the tested form may be a part): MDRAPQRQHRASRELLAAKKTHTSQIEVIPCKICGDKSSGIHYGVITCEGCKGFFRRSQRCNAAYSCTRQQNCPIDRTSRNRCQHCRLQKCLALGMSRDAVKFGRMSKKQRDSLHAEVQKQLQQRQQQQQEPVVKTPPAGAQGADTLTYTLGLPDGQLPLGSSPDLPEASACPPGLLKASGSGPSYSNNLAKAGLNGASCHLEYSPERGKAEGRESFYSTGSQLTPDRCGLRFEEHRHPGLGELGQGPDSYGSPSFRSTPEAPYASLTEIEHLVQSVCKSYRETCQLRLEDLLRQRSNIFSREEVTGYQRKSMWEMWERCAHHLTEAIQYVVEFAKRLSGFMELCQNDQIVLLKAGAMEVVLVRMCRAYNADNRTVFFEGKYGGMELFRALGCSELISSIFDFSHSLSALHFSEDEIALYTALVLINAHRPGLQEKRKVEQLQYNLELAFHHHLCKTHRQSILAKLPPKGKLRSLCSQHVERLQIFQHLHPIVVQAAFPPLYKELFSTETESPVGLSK
Method in brief: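 Activity is scored as increase in GAL4-UAS reporter mRNA over DMSO, detected by fluorescent RT-PCR and capillary electrophoresis in HepG2 cells transiently expressing a RORg-Gal4 chimera, 24 h after dosing.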

[9] = biological target: Retinoic acid receptor RXR-alpha (Homo sapiens) (UniProt P19793); experiment: ATG_RXRa_TRANS: Attagene TRANS-FACTORIAL HepG2 Assay for human Retinoid X Receptor alpha (RXRa) (AID 2283012)
Method in brief: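 Measures exogenous chimeric NR-GAL4 activity in transfected HepG2 liver cells after 24 h of dosing. Induced reporter mRNA was detected by RT-PCR with capillary electrophoresis, and gain of signal was analysed against DMSO.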

[10] = biological target: human Vitamin D Receptor (VDR), VDR (gene 7421) (UniProt P11473); experiment: ATG_VDR_TRANS: Attagene TRANS-FACTORIAL HepG2 Assay for human Vitamin D Receptor (VDR) (AID 2283022)
Method in brief: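 Fluorescence of labelled reporter cDNA fragments, resolved by capillary electrophoresis, gives mRNA induction after 24 h treatment of HepG2 cells carrying transfected Gal4-fusion reporter units. Activity is fitted in the positive direction with DMSO as baseline.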

[11] = biological target: human Retinoid X Receptor beta (RXRb), RXRB (gene 6257) (UniProt P28702); experiment: ATG_RXRb_TRANS: Attagene TRANS-FACTORIAL HepG2 Assay for human Retinoid X Receptor beta (RXRb) (AID 2283013)
Sequence of human Retinoid X Receptor beta (RXRb), RXRB (gene 6257) (P28702 whole entry, looked up, the tested form may be a part): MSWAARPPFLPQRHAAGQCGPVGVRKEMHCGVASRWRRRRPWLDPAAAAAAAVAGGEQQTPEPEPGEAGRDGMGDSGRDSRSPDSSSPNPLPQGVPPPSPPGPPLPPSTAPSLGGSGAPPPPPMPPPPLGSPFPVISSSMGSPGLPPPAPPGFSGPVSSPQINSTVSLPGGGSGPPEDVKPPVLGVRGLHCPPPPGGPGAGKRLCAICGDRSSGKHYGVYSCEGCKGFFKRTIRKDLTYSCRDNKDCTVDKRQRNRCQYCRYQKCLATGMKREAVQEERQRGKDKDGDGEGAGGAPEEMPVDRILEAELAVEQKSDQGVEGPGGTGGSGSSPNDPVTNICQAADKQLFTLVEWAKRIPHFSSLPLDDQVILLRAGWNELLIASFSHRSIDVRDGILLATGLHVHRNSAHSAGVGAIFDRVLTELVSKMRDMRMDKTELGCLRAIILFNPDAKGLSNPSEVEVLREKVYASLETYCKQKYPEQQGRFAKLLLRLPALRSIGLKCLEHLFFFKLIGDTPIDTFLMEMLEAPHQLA
Method in brief: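 Chimeric receptor-Gal4 activity was assessed in transiently transfected human HepG2 cells after 24 h exposure. Transcripts from GAL4-UAS reporters were quantified by fluorescent RT-PCR and capillary electrophoresis, with DMSO as negative control and baseline.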

[12] = biological target: human Thyroid Receptor alpha (THRa1), THRA (gene 7067) (UniProt P10827); experiment: ATG_THRa1_TRANS: Attagene TRANS-FACTORIAL HepG2 Assay for human Thyroid Receptor alpha (THRa1) (AID 2283014)
Sequence of human Thyroid Receptor alpha (THRa1), THRA (gene 7067) (P10827 whole entry, looked up, the tested form may be a part): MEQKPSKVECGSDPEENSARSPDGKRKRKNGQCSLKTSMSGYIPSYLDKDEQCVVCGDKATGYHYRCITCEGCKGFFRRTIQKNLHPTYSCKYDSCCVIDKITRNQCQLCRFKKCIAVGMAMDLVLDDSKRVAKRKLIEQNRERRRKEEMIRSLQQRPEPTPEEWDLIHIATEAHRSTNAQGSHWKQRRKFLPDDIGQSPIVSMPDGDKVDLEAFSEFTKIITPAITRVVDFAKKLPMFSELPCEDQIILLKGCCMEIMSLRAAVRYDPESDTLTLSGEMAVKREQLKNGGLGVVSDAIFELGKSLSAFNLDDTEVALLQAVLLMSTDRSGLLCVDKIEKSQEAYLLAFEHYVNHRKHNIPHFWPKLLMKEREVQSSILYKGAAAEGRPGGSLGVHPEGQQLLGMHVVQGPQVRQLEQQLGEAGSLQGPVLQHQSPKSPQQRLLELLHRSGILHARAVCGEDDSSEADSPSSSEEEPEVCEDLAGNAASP
Method in brief: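 First, HepG2 cells receive multiple GAL4-UAS reporter units and the chimeric receptor. They are then dosed for 24 h, after which RNA is reverse-transcribed, amplified, labelled, HpaI-cut and sized by capillary electrophoresis; gain relative to DMSO is scored.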

[13] = read-out: Intercellular Adhesion Molecule 1 (ICAM1), ICAM1 (gene 3383); experiment: BSK_3C_ICAM1: BioMAP Diversity Plus: 3C Assay for Intercellular Adhesion Molecule 1 (ICAM1) Biomarker Activity (AID 2283003; active = hit-call score of the fitted dose curve at least 0.9, where 1 is the maximum; inactive = score below 0.9); conditions: primary human endothelial cells (HUVEC); actives raise or lower the signal
Method in brief: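 Chemicals are dosed onto primary human umbilical vein endothelium (3C system). After 24 h, ICAM-1 is measured by ELISA, and responses are fitted bidirectionally relative to DMSO.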

[14] = BSK_3C_Proliferation: Cell Proliferation Assessment in the BioMAP Diversity Plus: 3C Assay (AID 2283006; active = hit-call score of the fitted dose curve at least 0.9, where 1 is the maximum; inactive = score below 0.9;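 for AC50: potency may reflect either rise or fall in cell number versus DMSO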); conditions: primary human endothelial cells (HUVEC)
Method in brief: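 Cells (human umbilical vein endothelial, sub-confluent) receive test chemical; after 48 h they are fixed in 10% trichloroacetic acid, stained with 0.1% SRB and read at 560 nm. Activity is referenced to DMSO, fitting increases and decreases.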

[15] = read-out: E-selectin (Homo sapiens) (UniProt P16581); experiment: BSK_3C_Eselectin: BioMAP Diversity Plus: 3C Assay for Eselectin Biomarker Activity (AID 2283015; active = hit-call score of the fitted dose curve at least 0.9, where 1 is the maximum; inactive = score below 0.9;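 note: cell surface E-selectin protein quantified by ELISA 24 h after dosing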); conditions: primary human endothelial cells (HUVEC); actives raise or lower the signal
Method in brief: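 Human vascular endothelium from umbilical vein is exposed to test chemicals for 24 h. E-selectin levels are read by ELISA and compared with DMSO controls.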

[16] = read-out: Interleukin-1 alpha (IL1a), IL1A (gene 3552); experiment: BSK_BE3C_IL1a: BioMAP Diversity Plus: BE3C Assay for Interleukin-1 alpha (IL1a) Biomarker Activity (AID 2283016; active = hit-call score of the fitted dose curve at least 0.9, where 1 is the maximum; inactive = score below 0.9); conditions: primary human bronchial epithelial cells; actives raise or lower the signal
Method in brief: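 Signal from IL-1a ELISA, taken 24 h after chemical dosing of human bronchial epithelial cells, is compared with DMSO as baseline using bidirectional curve fitting.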

[17] = read-out: Monocyte Chemoattractant Protein-1 (MCP1), CCL2 (gene 6347); experiment: BSK_4H_MCP1: BioMAP Diversity Plus: 4H Assay for Monocyte Chemoattractant Protein-1 (MCP1) Biomarker Activity (AID 2283018; active = hit-call score of the fitted dose curve at least 0.9, where 1 is the maximum; inactive = score below 0.9); conditions: primary human endothelial cells (HUVEC); actives raise or lower the signal
Method in brief: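 Endothelial cells from umbilical vein were treated with test chemical, then after 24 h MCP-1 levels were quantified by ELISA; endpoint values came from bidirectional fitting with DMSO as baseline of activity.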

[18] = read-out: Human Leukocyte Antigen - DR isotype (HLADR), HLA-DRA (gene 3122); experiment: BSK_3C_HLADR: BioMAP Diversity Plus: 3C Assay for Human Leukocyte Antigen - DR isotype (HLADR) Biomarker Activity (AID 2283019; active = hit-call score of the fitted dose curve at least 0.9, where 1 is the maximum; inactive = score below 0.9;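 note: ELISA of cell-surface HLA-DR on HUVEC 24 h after dosing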); conditions: primary human endothelial cells (HUVEC); actives raise or lower the signal
Method in brief: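 Endothelial cells from human umbilical vein are treated with test chemical; after 24 h, HLA-DR levels are measured by ELISA. Data are fitted in both directions using DMSO as the baseline.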

[19] = read-out: Interleukin-8 (IL8), CXCL8 (gene 3576); experiment: BSK_3C_IL8: BioMAP Diversity Plus: 3C Assay for Interleukin-8 (IL8) Biomarker Activity (AID 2283020; active = hit-call score of the fitted dose curve at least 0.9, where 1 is the maximum; inactive = score below 0.9); conditions: primary human endothelial cells (HUVEC); actives raise or lower the signal
Method in brief: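 Endothelial primary cells of human umbilical vein origin are dosed with chemical; after 24 h the IL-8 biomarker is measured by ELISA, and concentration–response is fitted in both directions versus DMSO.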

[20] = biological target: Retinoic acid receptor alpha (Homo sapiens) (UniProt P10276); experiment: ATG_RARa_TRANS: Attagene TRANS-FACTORIAL HepG2 Assay for human Retinoic Acid Receptor alpha (RARa) (AID 2283005)
Sequence of Retinoic acid receptor alpha (Homo sapiens) (P10276 whole entry, looked up, the tested form may be a part): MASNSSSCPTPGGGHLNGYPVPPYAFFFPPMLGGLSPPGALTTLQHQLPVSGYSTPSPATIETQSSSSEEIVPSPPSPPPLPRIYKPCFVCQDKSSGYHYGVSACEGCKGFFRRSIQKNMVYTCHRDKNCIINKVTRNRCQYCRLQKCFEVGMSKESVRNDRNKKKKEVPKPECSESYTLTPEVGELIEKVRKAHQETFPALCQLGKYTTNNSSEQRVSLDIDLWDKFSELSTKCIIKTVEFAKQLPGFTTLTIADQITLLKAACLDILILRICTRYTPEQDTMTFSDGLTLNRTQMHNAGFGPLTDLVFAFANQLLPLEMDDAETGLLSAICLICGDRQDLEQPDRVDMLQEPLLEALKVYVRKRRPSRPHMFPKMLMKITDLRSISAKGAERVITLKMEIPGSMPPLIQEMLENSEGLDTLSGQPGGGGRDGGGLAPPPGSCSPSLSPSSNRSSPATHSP
Method in brief: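 HepG2 cells transiently transfected with multiple reporter units expressing chimeric RARα-GAL4 fusion, with GAL4-UAS-driven reporters. After 24 h compound exposure, reporter mRNA induction quantified by RT-PCR and capillary electrophoresis with fluorescent labeling; gain-of-signal fitted relative to DMSO control.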

Measured: AC50

Sequence of E-selectin (Homo sapiens) (P16581 whole entry, looked up): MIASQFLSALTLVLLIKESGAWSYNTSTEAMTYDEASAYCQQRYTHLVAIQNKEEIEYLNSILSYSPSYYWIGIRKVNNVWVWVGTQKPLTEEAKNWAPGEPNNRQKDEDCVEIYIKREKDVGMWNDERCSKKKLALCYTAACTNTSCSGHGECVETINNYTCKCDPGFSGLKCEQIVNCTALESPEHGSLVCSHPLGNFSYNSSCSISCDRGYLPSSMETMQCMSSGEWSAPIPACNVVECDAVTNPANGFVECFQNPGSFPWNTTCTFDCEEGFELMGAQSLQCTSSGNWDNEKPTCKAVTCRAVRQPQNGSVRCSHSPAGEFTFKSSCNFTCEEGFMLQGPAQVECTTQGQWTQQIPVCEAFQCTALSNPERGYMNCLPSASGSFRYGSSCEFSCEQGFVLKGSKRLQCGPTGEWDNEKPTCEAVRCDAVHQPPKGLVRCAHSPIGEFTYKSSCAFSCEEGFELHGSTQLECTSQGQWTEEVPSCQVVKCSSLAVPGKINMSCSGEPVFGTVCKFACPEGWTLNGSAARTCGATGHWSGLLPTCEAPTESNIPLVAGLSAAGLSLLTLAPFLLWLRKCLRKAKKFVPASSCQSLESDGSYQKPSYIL

Nc1ccc2cc3ccccc3cc2c1
inactive: [1] | [2] | [3] | [5] | [6] | [7] | [8] | [9] | [10]
active: [4] 26.8 µM

Cc1ccc(C(C)c2ccc(C)c(C)c2)cc1C
active: [4] 30.9 µM | [5] 2.91 µM
inactive: [1] | [2] | [3] | [7] | [9] | [11] | [12] | [10]

CCO[Si](CCCN=C=O)(OCC)OCC
inactive: [1] | [2] | [13] | [3] | [14] | [4] | [5] | [6] | [9] | [12] | [15] | [16] | [17] | [18] | [19] | [10]

[Cl][In]([Cl])[Cl]
inactive: [1] | [2] | [20] | [5] | [6] | [7] | [8] | [12]

O=C(Nc1cccc(C(F)(F)F)c1)c1cc(Br)cc(Br)c1O
inactive: [2] | [20] | [6] | [7] | [9] | [11] | [12] | [10]
active: [1] 1.58 µM | [4] 2.57 µM | [5] 1.07 µM

c1ccc(-c2ccccn2)nc1
inactive: [1] | [2] | [13] | [20] | [4] | [5] | [6] | [9] | [12] | [15] | [16] | [18] | [19] | [10]
active: [14] 29 µM | [17] 20 µM

Cc1ccc(N)c([N+](=O)[O-])c1
inactive: [1] | [2] | [4] | [5] | [8] | [9] | [10]

COCC(C)N (stereo unspecified)
inactive: [1] | [2] | [3] | [4] | [5] | [8] | [9] | [12] | [10]

C=CC(C)(CCC=C(C)C)OC(=O)C(C)C (stereo unspecified)
inactive: [1] | [2] | [3] | [4] | [6] | [9] | [12] | [10]
active: [5] 27.4 µM | [11] 57.4 µM

S=C(NC1CCCCC1)NC1CCCCC1
active: [5] 8.05 µM
inactive: [1] | [2] | [13] | [14] | [4] | [6] | [12] | [15] | [16] | [17] | [18] | [19] | [10]
